Experimental data reported in paper PMC7862700, “An all-to-all approach to the identification of sequence-specific readers for epigenetic DNA modifications on cytosine”.

How the values were obtained:
Test in all cases: DAPPL (digital affinity profiling via proximity ligation, sequencing); 10 mM Tris-HCl pH 7.5, 50 mM NaCl, 1 mM DTT, 4% glycerol, room temperature, 30 min; GST-TFs on glutathione beads, 16-mer random dsDNA library, 0.1% formaldehyde crosslink after washing; high values mean tight binding
FLI1 = molecular target: T1, FLI1 (Homo sapiens, UniProt Q01543 1-452); conditions: protein: recombinant; tags: N-terminal GST; dsDNA, one strand shown
T1 sequence: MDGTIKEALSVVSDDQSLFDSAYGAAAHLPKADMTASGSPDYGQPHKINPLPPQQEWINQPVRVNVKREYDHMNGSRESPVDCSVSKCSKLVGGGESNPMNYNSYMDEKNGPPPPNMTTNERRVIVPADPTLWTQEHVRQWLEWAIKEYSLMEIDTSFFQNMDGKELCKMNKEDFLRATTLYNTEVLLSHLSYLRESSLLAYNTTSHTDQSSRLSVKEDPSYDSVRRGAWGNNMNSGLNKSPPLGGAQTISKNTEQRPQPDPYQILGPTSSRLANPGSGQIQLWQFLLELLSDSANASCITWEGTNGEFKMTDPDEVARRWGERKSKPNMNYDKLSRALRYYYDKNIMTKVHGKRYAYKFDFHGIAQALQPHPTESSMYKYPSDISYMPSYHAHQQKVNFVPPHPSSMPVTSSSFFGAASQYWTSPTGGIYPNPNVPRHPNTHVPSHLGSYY
How it was run: (§1)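 A tag-only sample was pooled with DNA-barcoded human transcription factors that had been expressed in yeast as GST fusions and captured on glutathione beads. The pools were incubated for 30 min at room temperature with 200 nmole of a random double-stranded 16-mer DNA library in Tris/NaCl/DTT/glycerol buffer, then washed, crosslinked with 0.1% formaldehyde, proximity-ligated (BsaI/T4 ligase, 1 h, 37 °C), PCR-amplified and sequenced on an Illumina NextSeq500. Binding signal is each hexamer's read frequency for a factor divided by its frequency for the tag-only sample.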

ELK1 = molecular target: T2, ELK1 (Homo sapiens, UniProt P19419 1-428); conditions: protein: recombinant; tags: N-terminal GST; dsDNA, one strand shown
T2 sequence: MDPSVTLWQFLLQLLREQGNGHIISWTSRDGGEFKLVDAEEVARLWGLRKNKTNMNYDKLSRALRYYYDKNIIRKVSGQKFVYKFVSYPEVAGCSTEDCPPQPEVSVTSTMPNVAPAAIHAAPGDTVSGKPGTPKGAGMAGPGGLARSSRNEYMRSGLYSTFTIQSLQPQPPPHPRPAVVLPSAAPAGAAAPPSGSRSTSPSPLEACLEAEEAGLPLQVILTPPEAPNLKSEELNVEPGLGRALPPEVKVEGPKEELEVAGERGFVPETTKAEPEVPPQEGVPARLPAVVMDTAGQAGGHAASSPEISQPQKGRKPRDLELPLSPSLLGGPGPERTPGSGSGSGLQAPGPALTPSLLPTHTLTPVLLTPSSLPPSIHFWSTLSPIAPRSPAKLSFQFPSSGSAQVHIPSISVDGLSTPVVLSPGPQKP
How it was run: as §1

GABPA = molecular target: T3, GABPA (Homo sapiens, UniProt Q06546 1-454); conditions: protein: recombinant; tags: N-terminal GST; dsDNA, one strand shown
T3 sequence: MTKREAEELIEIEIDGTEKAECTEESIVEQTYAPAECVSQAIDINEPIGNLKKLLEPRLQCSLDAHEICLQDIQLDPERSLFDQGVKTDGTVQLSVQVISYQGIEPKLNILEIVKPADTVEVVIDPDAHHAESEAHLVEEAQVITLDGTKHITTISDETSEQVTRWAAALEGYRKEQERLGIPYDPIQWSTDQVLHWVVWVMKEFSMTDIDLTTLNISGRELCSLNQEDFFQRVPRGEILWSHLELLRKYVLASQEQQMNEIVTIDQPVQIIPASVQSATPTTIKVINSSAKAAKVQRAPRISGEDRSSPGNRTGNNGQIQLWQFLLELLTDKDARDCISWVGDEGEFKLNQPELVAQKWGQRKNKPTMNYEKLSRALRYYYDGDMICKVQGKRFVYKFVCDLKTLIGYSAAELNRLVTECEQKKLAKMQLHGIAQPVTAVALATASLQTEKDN
How it was run: as §1

ERG = molecular target: T4, ERG (Homo sapiens, UniProt P11308 1-479); conditions: protein: recombinant; tags: N-terminal GST; dsDNA, one strand shown
T4 sequence: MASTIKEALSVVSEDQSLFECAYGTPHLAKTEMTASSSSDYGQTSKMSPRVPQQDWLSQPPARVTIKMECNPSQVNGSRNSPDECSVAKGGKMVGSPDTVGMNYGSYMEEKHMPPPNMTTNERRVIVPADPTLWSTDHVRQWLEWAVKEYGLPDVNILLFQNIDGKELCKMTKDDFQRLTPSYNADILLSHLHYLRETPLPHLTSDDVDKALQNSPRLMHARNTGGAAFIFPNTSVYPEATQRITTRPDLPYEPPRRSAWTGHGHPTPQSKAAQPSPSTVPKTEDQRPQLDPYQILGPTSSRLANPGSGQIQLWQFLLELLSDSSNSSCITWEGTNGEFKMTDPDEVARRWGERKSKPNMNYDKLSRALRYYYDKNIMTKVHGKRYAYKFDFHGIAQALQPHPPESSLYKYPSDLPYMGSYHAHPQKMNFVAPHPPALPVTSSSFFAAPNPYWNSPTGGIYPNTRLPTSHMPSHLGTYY
How it was run: as §1

ELF1 = ELF1 (Homo sapiens, UniProt P32519 1-619); conditions: protein: recombinant; tags: N-terminal GST; dsDNA, one strand shown
How it was run: as §1

EHF = molecular target: T5, EHF (Homo sapiens, UniProt Q9NZC4 1-300); conditions: protein: recombinant; tags: N-terminal GST; dsDNA, one strand shown
T5 sequence: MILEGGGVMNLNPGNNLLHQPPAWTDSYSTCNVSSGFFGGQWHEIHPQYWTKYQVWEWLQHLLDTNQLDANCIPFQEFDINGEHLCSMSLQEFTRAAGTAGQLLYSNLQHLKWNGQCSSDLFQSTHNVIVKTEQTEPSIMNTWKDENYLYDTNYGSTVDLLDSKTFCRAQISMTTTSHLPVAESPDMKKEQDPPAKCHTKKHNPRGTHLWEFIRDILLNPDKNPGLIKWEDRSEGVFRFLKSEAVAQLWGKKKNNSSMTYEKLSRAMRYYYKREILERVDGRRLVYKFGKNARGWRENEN
How it was run: as §1

SPI1 = SPI1 (Homo sapiens, UniProt P17947 1-270); conditions: protein: recombinant; tags: N-terminal GST; dsDNA, one strand shown
How it was run: as §1

SPIB = SPIB (Homo sapiens, UniProt Q01892 1-262); conditions: protein: recombinant; tags: N-terminal GST; dsDNA, one strand shown
How it was run: as §1

ELK3 = molecular target: T6, ELK3 (Homo sapiens, UniProt P41970 1-407); conditions: protein: recombinant; tags: N-terminal GST; dsDNA, one strand shown
T6 sequence: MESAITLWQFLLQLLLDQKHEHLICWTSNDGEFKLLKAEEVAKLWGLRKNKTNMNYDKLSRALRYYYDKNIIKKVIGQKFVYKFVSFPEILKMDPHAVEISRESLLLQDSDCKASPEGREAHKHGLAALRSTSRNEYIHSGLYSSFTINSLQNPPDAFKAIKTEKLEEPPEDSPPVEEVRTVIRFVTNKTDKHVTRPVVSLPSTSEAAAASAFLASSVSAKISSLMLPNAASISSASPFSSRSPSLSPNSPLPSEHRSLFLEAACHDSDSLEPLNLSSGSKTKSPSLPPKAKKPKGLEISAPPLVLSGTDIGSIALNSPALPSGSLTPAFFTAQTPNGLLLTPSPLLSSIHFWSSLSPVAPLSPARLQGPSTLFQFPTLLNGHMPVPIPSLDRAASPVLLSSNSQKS
How it was run: as §1

FEV = molecular target: T7, FEV (Homo sapiens, UniProt Q99581 1-238); conditions: protein: recombinant; tags: N-terminal GST; dsDNA, one strand shown
T7 sequence: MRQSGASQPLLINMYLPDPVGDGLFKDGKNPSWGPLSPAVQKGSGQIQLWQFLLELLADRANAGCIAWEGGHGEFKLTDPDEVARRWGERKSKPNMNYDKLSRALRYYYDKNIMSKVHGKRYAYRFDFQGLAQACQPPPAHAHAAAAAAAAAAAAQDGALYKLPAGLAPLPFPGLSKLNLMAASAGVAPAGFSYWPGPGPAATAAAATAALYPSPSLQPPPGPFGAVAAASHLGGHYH
How it was run: as §1

ETV5 = ETV5 (Homo sapiens, UniProt P41161 1-510); conditions: protein: recombinant; tags: N-terminal GST; dsDNA, one strand shown
How it was run: as §1

HSF1 = HSF1 (Homo sapiens, UniProt Q00613 1-529); conditions: protein: recombinant; tags: N-terminal GST; chain copies: 3; dsDNA, one strand shown
How it was run: as §1

SPIC = molecular target: T8, SPIC (Homo sapiens, UniProt Q8N5J4 1-248); conditions: protein: recombinant; tags: N-terminal GST; dsDNA, one strand shown
T8 sequence: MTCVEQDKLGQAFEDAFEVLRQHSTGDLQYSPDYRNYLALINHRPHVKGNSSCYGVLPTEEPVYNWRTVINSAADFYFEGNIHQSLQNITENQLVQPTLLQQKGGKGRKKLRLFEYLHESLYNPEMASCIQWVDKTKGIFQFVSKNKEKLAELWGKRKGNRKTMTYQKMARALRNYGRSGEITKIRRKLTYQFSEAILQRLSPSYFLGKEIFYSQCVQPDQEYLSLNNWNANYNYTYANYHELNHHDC
How it was run: as §1

ELF4 = ELF4 (Homo sapiens, UniProt Q99607 1-663); conditions: protein: recombinant; tags: N-terminal GST; dsDNA, one strand shown
How it was run: as §1

ELK4 = molecular target: T9, ELK4 (Homo sapiens, UniProt P28324-2 1-405); conditions: protein: recombinant; tags: N-terminal GST; dsDNA, one strand shown
T9 sequence: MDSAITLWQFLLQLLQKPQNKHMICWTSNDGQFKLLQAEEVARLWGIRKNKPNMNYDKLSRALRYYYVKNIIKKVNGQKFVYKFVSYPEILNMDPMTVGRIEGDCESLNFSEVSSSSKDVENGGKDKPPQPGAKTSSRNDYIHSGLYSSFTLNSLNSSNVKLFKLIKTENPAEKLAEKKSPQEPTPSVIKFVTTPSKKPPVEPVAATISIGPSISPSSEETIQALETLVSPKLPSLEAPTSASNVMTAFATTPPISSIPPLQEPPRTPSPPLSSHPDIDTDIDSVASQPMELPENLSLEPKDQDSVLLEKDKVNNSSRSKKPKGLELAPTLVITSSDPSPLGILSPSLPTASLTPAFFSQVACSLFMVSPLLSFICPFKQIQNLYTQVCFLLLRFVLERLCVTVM
How it was run: as §1

ETV2 = molecular target: T10, ETV2 (Homo sapiens, UniProt O00321 1-342); conditions: protein: recombinant; tags: N-terminal GST; dsDNA, one strand shown
T10 sequence: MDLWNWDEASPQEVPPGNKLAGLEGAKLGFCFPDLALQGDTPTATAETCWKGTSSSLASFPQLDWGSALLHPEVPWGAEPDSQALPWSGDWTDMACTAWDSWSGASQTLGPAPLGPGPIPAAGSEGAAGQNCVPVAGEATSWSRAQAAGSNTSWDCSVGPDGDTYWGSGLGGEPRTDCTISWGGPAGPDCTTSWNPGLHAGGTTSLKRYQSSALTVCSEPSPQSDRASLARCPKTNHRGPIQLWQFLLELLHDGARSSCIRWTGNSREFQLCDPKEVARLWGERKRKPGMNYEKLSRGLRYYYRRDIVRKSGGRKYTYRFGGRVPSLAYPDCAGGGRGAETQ
How it was run: as §1

ELF3 = molecular target: T11, ELF3 (Homo sapiens, UniProt P78545 1-371); conditions: protein: recombinant; tags: N-terminal GST; dsDNA, one strand shown
T11 sequence: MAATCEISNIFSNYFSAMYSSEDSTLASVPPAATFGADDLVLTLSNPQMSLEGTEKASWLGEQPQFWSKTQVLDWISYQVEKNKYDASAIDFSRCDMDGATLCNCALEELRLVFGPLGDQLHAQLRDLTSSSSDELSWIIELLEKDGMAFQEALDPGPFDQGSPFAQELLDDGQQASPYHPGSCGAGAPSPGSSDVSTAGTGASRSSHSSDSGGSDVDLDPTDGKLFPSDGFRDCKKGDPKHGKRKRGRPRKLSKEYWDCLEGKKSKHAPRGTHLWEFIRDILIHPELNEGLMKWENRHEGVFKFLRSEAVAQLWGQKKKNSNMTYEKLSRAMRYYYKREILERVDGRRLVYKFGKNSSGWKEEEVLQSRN
How it was run: as §1

CRX = CRX (Homo sapiens, UniProt O43186 1-299); conditions: protein: recombinant; tags: N-terminal GST; dsDNA, one strand shown
How it was run: as §1

ETV1 = ETV1 (Homo sapiens, UniProt P50549 1-477); conditions: protein: recombinant; tags: N-terminal GST; dsDNA, one strand shown
How it was run: as §1

Chain of ELF1 (P32519 whole entry): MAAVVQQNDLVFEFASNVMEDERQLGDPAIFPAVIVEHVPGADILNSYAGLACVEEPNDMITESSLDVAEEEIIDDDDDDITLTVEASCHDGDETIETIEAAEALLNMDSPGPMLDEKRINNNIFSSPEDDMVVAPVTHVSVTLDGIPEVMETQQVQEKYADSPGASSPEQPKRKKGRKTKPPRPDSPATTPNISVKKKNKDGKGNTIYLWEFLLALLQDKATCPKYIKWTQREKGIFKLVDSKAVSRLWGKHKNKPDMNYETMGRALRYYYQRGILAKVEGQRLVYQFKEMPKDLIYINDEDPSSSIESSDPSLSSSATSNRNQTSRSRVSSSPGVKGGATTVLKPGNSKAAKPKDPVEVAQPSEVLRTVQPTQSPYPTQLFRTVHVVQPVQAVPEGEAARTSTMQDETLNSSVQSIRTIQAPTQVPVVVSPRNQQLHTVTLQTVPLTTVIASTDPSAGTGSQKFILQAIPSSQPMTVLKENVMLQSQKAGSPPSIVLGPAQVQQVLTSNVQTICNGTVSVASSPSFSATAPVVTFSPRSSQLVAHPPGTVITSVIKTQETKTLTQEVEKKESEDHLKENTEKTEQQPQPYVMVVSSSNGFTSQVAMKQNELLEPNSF
Chain of SPIB (Q01892 whole entry): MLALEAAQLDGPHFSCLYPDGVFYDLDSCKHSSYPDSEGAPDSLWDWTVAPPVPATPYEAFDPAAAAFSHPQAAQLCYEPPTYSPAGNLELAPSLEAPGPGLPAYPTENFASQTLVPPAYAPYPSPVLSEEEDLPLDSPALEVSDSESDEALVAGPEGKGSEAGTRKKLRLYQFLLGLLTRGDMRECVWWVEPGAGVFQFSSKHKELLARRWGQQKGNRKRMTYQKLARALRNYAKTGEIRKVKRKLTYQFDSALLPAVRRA
Chain of ETV5 (P41161 whole entry): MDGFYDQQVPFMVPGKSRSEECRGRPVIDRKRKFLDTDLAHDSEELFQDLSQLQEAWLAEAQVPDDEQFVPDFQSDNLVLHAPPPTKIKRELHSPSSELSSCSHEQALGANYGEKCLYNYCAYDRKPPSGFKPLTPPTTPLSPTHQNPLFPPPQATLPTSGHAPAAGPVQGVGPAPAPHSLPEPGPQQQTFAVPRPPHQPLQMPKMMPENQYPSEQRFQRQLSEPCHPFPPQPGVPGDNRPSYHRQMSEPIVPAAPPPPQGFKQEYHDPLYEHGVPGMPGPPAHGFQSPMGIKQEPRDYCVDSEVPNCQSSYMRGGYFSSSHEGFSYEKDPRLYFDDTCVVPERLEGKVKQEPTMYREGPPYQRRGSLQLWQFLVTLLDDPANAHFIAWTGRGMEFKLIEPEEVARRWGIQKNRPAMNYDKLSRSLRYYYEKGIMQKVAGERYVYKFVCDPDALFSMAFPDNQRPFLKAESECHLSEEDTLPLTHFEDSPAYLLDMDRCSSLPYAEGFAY
Chain of ELF4 (Q99607 whole entry): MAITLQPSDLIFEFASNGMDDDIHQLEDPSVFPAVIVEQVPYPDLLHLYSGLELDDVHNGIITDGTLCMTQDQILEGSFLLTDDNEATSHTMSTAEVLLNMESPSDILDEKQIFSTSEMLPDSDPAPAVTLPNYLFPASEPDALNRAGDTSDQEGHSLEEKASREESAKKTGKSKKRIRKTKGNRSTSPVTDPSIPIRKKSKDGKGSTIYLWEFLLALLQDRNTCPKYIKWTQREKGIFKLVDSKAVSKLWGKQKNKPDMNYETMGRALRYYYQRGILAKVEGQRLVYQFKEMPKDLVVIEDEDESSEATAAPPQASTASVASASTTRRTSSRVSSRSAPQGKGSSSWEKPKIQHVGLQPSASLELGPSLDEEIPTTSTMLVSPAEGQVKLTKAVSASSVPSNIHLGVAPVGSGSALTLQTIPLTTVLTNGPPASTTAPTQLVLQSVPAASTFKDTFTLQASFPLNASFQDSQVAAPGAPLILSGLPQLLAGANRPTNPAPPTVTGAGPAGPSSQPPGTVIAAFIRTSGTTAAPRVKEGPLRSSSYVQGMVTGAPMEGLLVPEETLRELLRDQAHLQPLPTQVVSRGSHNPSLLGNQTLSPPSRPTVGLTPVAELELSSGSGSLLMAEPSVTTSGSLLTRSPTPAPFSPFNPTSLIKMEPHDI
Chain of HSF1 (Q00613 whole entry): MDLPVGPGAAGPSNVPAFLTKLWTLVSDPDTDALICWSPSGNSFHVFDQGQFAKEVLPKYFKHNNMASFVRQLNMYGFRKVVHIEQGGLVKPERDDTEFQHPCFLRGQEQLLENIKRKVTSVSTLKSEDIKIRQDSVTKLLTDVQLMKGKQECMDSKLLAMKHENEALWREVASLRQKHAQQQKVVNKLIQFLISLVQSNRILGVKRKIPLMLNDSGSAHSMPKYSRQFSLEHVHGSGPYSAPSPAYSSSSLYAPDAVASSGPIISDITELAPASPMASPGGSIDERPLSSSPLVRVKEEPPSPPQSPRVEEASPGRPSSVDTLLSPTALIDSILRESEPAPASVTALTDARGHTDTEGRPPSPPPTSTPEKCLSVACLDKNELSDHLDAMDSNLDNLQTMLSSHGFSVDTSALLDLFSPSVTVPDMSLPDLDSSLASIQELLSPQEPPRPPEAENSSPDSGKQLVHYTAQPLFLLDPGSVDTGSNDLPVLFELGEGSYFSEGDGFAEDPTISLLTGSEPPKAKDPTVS
Chain of ETV1 (P50549 whole entry): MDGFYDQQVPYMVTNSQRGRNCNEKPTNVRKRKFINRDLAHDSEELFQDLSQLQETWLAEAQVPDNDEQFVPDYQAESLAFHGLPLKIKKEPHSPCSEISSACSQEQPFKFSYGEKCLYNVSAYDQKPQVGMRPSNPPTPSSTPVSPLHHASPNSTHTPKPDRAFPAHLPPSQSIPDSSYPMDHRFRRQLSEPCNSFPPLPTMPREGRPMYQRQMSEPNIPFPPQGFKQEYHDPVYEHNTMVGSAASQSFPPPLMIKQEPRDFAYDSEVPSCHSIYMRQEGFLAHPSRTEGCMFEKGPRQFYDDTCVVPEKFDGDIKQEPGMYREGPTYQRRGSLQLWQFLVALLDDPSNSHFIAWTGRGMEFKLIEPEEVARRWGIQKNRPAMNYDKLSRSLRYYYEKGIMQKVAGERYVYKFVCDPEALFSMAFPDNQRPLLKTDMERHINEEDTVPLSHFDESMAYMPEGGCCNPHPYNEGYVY
Chain of CRX (O43186 whole entry): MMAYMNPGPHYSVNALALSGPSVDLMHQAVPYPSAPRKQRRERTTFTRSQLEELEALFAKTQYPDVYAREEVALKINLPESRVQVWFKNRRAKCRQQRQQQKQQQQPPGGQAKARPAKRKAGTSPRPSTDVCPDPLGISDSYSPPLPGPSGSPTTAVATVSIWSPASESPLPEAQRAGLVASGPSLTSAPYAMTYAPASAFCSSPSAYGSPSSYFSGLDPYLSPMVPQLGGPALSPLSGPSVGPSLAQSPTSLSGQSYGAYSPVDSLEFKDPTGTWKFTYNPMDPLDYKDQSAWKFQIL

With TTCTCG the binding signal (FLI1) was 1.51 fold enrichment (6-mer frequency, TF over GST control), the binding signal (ELK1) was 1.43 fold enrichment (6-mer frequency, TF over GST control) and the binding signal (GABPA) was 1.55 fold enrichment (6-mer frequency, TF over GST control). For the same sequence, the binding signal (ERG) was 1.38 fold enrichment (6-mer frequency, TF over GST control), the binding signal (ELF1) was 1.36 fold enrichment (6-mer frequency, TF over GST control) and the binding signal (EHF) was 1.34 fold enrichment (6-mer frequency, TF over GST control). The binding signal (SPI1) was 1.42 fold enrichment (6-mer frequency, TF over GST control), the binding signal (SPIB) was 1.46 fold enrichment (6-mer frequency, TF over GST control) and the binding signal (ELK3) was 1.44 fold enrichment (6-mer frequency, TF over GST control). The binding signal (FEV) was 1.35 fold enrichment (6-mer frequency, TF over GST control), the binding signal (ETV5) was 1.29 fold enrichment (6-mer frequency, TF over GST control) and the binding signal (HSF1) was 4.96 fold enrichment (6-mer frequency, TF over GST control). For the same sequence, the binding signal (SPIC) was 1.32 fold enrichment (6-mer frequency, TF over GST control), the binding signal (ELF4) was 1.51 fold enrichment (6-mer frequency, TF over GST control) and the binding signal (ELK4) was 1.5 fold enrichment (6-mer frequency, TF over GST control). For the same sequence, the binding signal (ETV2) was 1.4 fold enrichment (6-mer frequency, TF over GST control), the binding signal (ELF3) was 1.57 fold enrichment (6-mer frequency, TF over GST control) and the binding signal (CRX) was 2.17 fold enrichment (6-mer frequency, TF over GST control). For the same sequence, the binding signal (ETV1) was 1.29 fold enrichment (6-mer frequency, TF over GST control).
